# Screens from PubChem.
# VP16 counter: Gal4-VP16 reporter inhibition counter-screen; Drosophila S2 Gal4-VP16 UAS-luciferase, luminescence, 20 h; Potency, µM (doses to about 53.6 µM), inactives show top-dose activity, negative = inhibition, actives largely listed as inhibitors; actives 3.5% (n = 310,000); AID 2546;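 also: Gal4-VP16 expression switched on by copper sulfate through the metallothionein promoter; nearly all actives have a fitted effect of over 50% in size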
# DT40 TDP1 CPT: DT40-hTDP1 cell growth loss with CPT. chicken DT40 Tdp1-/-;hTDP1 cells + 20 nM CPT, ATP luminescence, 48 h. actives 12% (n = 420,000). Potency, µM (top dose mostly 46.2 µM), for the others: top-dose activity change, negative = growth inhibition, hits mostly inhibitors; also: nearly all actives have a fitted effect of over 55% in size
#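 Chicken DT40 Tdp1-/- cells complemented with human TDP1, 400 cells/well, exposed to compounds plus 20 nM camptothecin for at least 48 h at 37 C; viability read as ATP content by CellTiter-Glo luminescence.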
# RORg inh: blocks mouse ROR gamma transcriptional activity; P51450; Drosophila S2 Gal4-RORgamma UAS-luciferase reporter, 20 h; Potency, µM (doses to about 53.6 µM), without a hit: at the top dose activity change, negative = inhibition, actives largely listed as inhibitors; actives 5.4% (n = 310,000); also: nearly all actives have a fitted effect of over 60% in size
#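 A Gal4/UAS one-hybrid system in insect cells: metallothionein-promoter Gal4–ROR gamma fusion plus Photinus luciferase reporter. Copper sulfate 700 uM final, 20 hr ambient incubation, luminescent detection after 10 min with reagent.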
# 12-LOX inh: blocks human arachidonate 12S-lipoxygenase | purified 12hLO, xylenol orange hydroperoxide absorbance | P18054 | actives 1.1% (n = 580,000) | Potency, µM (doses to about 108 µM), inactives show top-dose activity change, negative = inhibition, usual class: inhibitors
#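 Purified human 12hLO at 150 nM in 25 mM Hepes, 0.01% Triton X-100, pH 7.0, preincubated 15 min at room temperature with compound. Reaction started with 40 uM arachidonic acid, 30 min at room temperature. Hydroperoxide measured by Fe-xylenol orange, 573/405 nm absorbance ratio.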
# DT40 TDP1 no CPT: qHTS for Inhibitors of human tyrosyl-DNA phosphodiesterase 1 (TDP1): qHTS in cells in absence of CPT; DT40 Tdp1-/- hTDP1 cells, no CPT, ATP luminescence, 48 h; Potency, µM (highest dose often 46.2 µM), for inactives: top-dose activity change, negative = growth inhibition, actives largely listed as inhibitors; actives 15% (n = 420,000); also: nearly all actives have a fitted effect of over 55% in size
#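 Compound effects on proliferation are scored in DT40 Tdp1-/-;hTDP1 cells in the absence of CPT. ATP levels (CellTiter-Glo luminescence) are recorded after a ≥48 hr, 37 °C incubation.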
# ELG1 DNA repair: ELG1-dependent DNA repair inhibition. actives 2.3% (n = 330,000). Potency, µM (series often up to 46.1 µM), inactives show at the top dose activity change, negative = inhibition, actives largely listed as inhibitors. AID 504467. HEK293T ELG1-luciferase reporter, luminescence, 16 h; DNA damage induced by 5-fluorouridine; also: nearly all actives have a fitted effect of over 55% in size
#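 5-Fluorouridine DNA damage + compound/DMSO, 2,000 cells/well, 16 h, 37 °C/5% CO2. ONE-Glo, 30 min RT, luminescence. Readout = decrease in reporter signal.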
# ELG1 FLuc counter: luciferase inhibition in cell-free luciferin readout for ELG1 hits | shares compounds with ELG1 DNA repair | cell-free firefly luciferase luminescence counter-screen, ViewLux | Potency, µM (highest dose often 46.1 µM), for the others: at the top dose activity change, negative = inhibition, hits mostly inhibitors | actives 3% (n = 350) | AID 624247
# ELG1-Luc inh: inhibits ELG1-dependent DNA repair in HEK293T cells, confirmed; shares compounds with ELG1 DNA repair; Potency, µM (highest dose often 46.1 µM), inactives show top-dose activity change, negative = inhibition, usual class: inhibitors; HEK293T ELG1-luciferase levels, luminescence; cells co-treated with 5-fluorouridine; actives 68% (n = 670); also: nearly all actives have a fitted effect of over 55% in size
# Target sequence (Q96QE3 whole entry, looked up): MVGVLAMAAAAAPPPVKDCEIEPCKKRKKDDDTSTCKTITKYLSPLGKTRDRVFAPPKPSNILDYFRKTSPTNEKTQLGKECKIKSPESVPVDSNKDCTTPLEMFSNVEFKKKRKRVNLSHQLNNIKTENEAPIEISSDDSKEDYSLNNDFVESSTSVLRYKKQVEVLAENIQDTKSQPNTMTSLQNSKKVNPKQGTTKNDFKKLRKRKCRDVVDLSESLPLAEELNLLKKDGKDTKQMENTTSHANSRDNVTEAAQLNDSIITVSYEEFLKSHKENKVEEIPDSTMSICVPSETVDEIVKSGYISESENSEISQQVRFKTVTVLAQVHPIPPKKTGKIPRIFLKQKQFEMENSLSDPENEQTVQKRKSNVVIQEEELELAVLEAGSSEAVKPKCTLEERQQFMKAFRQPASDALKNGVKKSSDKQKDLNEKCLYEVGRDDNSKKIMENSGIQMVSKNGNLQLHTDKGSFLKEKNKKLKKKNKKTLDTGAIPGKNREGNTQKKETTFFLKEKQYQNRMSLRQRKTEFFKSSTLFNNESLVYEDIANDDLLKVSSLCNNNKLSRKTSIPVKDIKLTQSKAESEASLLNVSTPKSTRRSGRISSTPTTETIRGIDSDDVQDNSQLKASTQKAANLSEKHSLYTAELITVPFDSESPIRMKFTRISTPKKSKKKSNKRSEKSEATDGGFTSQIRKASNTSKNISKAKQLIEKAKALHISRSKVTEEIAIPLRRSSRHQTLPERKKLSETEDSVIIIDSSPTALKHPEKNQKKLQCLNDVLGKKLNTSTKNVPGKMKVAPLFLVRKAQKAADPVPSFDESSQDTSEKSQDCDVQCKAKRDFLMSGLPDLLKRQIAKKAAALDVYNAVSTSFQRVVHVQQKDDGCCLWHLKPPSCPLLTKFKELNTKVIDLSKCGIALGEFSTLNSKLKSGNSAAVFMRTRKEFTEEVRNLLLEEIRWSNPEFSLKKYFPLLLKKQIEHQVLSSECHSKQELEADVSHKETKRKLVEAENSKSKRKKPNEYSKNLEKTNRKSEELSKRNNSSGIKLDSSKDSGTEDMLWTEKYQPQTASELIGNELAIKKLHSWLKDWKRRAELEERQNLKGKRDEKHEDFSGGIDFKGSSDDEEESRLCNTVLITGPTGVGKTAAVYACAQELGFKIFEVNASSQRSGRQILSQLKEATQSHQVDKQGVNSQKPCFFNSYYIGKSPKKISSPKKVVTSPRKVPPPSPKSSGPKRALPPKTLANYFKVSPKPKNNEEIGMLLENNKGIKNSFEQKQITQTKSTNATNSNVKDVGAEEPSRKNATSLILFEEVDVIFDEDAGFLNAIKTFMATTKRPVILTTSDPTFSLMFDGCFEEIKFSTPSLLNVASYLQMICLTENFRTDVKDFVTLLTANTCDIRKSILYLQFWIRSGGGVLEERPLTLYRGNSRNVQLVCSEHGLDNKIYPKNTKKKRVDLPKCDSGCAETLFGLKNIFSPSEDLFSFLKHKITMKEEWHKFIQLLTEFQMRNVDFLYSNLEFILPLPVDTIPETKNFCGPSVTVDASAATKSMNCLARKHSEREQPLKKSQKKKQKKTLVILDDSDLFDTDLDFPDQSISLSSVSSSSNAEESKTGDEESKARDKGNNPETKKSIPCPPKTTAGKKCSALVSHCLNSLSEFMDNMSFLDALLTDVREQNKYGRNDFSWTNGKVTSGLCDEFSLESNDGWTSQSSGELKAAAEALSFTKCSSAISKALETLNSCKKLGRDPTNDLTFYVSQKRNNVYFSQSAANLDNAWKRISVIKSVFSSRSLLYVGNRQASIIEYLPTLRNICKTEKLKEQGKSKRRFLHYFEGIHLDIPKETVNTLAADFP
# ELG1 MMS Luc: confirmation of human ELG1 repair inhibitors, MMS stimulated | actives 53% (n = 670) | Potency, µM (highest dose often 46.1 µM), for inactives: at the highest dose activity change, negative = inhibition, most hits filed as inhibitors | shares compounds with ELG1 DNA repair | HEK293T luciferase-tagged ELG1 level, MMS stimulated | AID 624249; also: nearly all actives have a fitted effect of over 60% in size
# ELG1 5FU viab: confirmation of ELG1 repair inhibitors: viability with 5FU. shares compounds with ELG1 DNA repair. cell viability with 5-FU, ELG1-dependent repair. Potency, µM (doses to about 46.1 µM), inactives show at the top dose activity change, negative = viability loss, usual class: cytotoxic. 670 tested, under 10 active;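 also: ELG1-luc HEK293T cells cotreated with 5-fluorouridine at 10 µM final; viability measured 16 h after compound addition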
# ELG1 MMS cell: confirmation of ELG1 repair inhibitors: viability with MMS | Cell viability with MMS, ELG1-dependent DNA repair | AID 624251 | Potency, µM (highest dose often 46.1 µM), without a hit: at the highest dose activity change, negative = viability loss, usual class: cytotoxic | shares compounds with ELG1 DNA repair | actives 33% (n = 670);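 also: ELG1-luc HEK293T cells co-treated with 10 µM MMS; viability read 16 h after compound addition; nearly all actives have a fitted effect of over 60% in size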
# Cell viab unstim: counter-screen for ELG1 repair inhibitors: unstimulated cell viability | actives 8% (n = 900) | shares compounds with ELG1 DNA repair | cell viability counter-screen, unstimulated, luminescence | AID 624252 | Potency, µM (series often up to 45.9 µM), inactives show at the top dose activity change, negative = loss of viability, most hits filed as cytotoxic;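 also: compound exposure lasted 16 hours before reading; nearly all actives have a fitted effect of over 55% in size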
# FLuc biochem: inhibits purified firefly luciferase, counter-screen for ELG1 hits | shares compounds with ELG1 DNA repair | purified firefly luciferase, luminescence counter-screen | Potency, µM (doses to about 57.5 µM), without a hit: top-dose activity, negative = inhibition, actives largely listed as inhibitors | actives 10% (n = 350)
# * marks the source's active call; other numbers are inactive results; ? = inconclusive; / = not tested or not shown; [ ] = remark or other dose. Compounds with a hit are over-represented: about 15% of the library has one in this group of screens. Calls follow the shape of the dose curve; as a rule, active = well fitted curve in the direction sought with a large enough effect; inconclusive = small, poorly fitted or top-dose-only effect, or another doubt; inactive = no such curve, though single readings can be large; an effect the other way counts as inactive or inconclusive. % is scaled to controls: 0 for no effect and ±100 for the full control effect; potency is read from the fitted curve at half-maximal effect.
SMILES,VP16 counter,DT40 TDP1 CPT,RORg inh,12-LOX inh,DT40 TDP1 no CPT,ELG1 DNA repair,ELG1-Luc inh,ELG1 MMS Luc,ELG1 5FU viab,ELG1 MMS cell,Cell viab unstim,others
Cc1ccc(CNC(=O)Nc2cc(C(=O)NCc3ccc(C(C)C)cc3)ccc2N2CCCC2)cc1,/,?,/,5%,?,/,/,/,/,/,/,
COc1ccc(C2CC2C(=O)c2ccccn2)cc1 (stereo not drawn),11%,11%,21%,-11%,3%,?,/,/,/,/,/,
Cc1cc2ncc(-c3ccccc3)nc2cc1C,?,-13%,?,0%,?,?,/,/,/,/,?,
COc1ccc(NC(=O)CN(C)C(=O)c2cccc(S(=O)(=O)N3CCN(C)CC3)c2)cc1,/,-3%,/,-21%,-14%,14%,/,/,/,/,/,
CC(C)(C)c1ccc(C(=O)NNc2ncccc2-n2cccc2)cc1,?,13µM*,?,142%,13µM*,3.3µM*,6%,30%,-6%,-2%,-2%,
COc1cc(C(=O)Oc2ccccc2/C=N/NC(=O)c2ccc(C)c(Cl)c2)cc(OC)c1OC,?,1.2µM*,5µM*,8%,0.92µM*,4.6µM*,2.8µM*,?,?,-11%,-10%,
O=C(Nc1nnc(-c2ccccc2Cl)o1)c1ccc(S(=O)(=O)N2CCCCCC2)cc1,0.4µM*,4.6µM*,0.45µM*,/,5.8µM*,1µM*,?,?,-1%,-10%,?,ELG1 FLuc counter=9%;FLuc biochem=-3%
Cc1ccc(OCC(=O)NCCC2CCN(C(=O)Nc3ccccc3C)CC2)cc1,/,/,/,12%,/,/,/,/,/,/,/,
O=C(CSCc1coc(-c2ccc(Cl)cc2)n1)NCCc1ccccc1,/,/,/,-10%,/,/,/,/,/,/,/,
Nc1cc(=O)[nH]c(SCc2ccc(Cl)cc2Cl)n1,?,8.2µM*,2%,0%,7.3µM*,4.1µM*,-12%,2.8µM*,6%,4µM*,-7%,
Cc1nn(C)c(C)c1CCN(C)C(=O)C12CCCC=C1N(C1CCCC1)C(=O)CC2 (stereo not drawn),/,/,/,23%,/,/,/,/,/,/,/,
CNC(=S)N1N=C(c2ccc(OC)cc2)CC1c1ccc(Cl)cc1Cl (stereo not drawn),-5%,-27%,-8%,-3%,-26%,4.6µM*,?,-22%,?,-7%,3%,
COc1ccc(C2Cn3nnc(C(=O)N4CCN(C(=O)c5cc(C)ccc5C)CC4)c3CO2)cc1 (stereo not drawn),/,/,/,2%,/,/,/,/,/,/,/,
Cc1ccc(-c2nnc(NCc3nc4ccccc4[nH]3)c3ccccc23)cc1S(=O)(=O)N1CCOCC1,-4%,15µM*,7%,/,10µM*,4.6µM*,7.1µM*,16µM*,9%,?,?,
Cc1cccc(NC(=O)c2c(C)nc3ccccn23)c1,-2%,-15%,17%,-23%,-36%,?,/,/,/,/,/,
CCn1c(C)nc2cc(S(=O)(=O)N3CCCC3)ccc21,-17%,-23%,?,0%,?,?,/,/,/,/,/,
O=c1[nH]c(=O)n([C@@H]2O[C@H](CO)[C@@H](O)[C@H]2O)cc1F,-18%,0.11µM*,7%,/,0.06µM*,/,/,/,/,/,?,
CC(NC(=O)c1nn(C)c(=O)c2ccccc12)c1ccc(-c2ccccc2)cc1 (stereo not drawn),/,/,/,0%,/,/,/,/,/,/,/,
O=C1NC[C@@H](CCC(=O)N2CCCC2)N2C[C@@H](NCc3ccccc3)C[C@@H]12,/,/,/,93%[176 µM],/,/,/,/,/,/,/,
COc1ccc(CCN2C(=O)CCC2(C)c2nnnn2-c2c(C)cccc2C)cc1OC (stereo not drawn),/,-28%,/,-68%,-28%,/,/,/,/,/,/,
O=c1nc2sc3ccccc3n2c(=O)n1-c1cccc(Cl)c1,?,?,7%,/,?,?,/,/,/,/,-5%,ELG1 FLuc counter=82%;FLuc biochem=-6%
CCOc1cc(C#N)ccc1OCc1ccc(OC)c(F)c1,/,/,/,20%,/,/,/,/,/,/,/,
Cc1ccc(NC(=O)C[n+]2ccn(C3=C([O-])c4ccccc4C3=O)c2)cc1,-2%,14%,13%,17%,-11%,3%,/,/,/,/,/,
COc1cc(/C=C/C(=O)Nc2ccc3nc4n(c(=O)c3c2)CCCC4)cc(OC)c1OC,-12%,?,-9%,-6%,?,4.6µM*,2.8µM*,10µM*,?,-3%,-15%,
O=C(Nc1ccc(Br)cc1)c1ccc(F)c(S(=O)(=O)N2CCN(c3ccccn3)CC2)c1,?,?,27%,3%,7.3µM*,2.9µM*,32µM*,?,-11%,?,?,ELG1 FLuc counter=-8%;FLuc biochem=-15%
Fc1ccccc1CNc1ncnc2sccc12,?,4.1µM*,?,12%,8.2µM*,2.9µM*,?,4.4µM*,-3%,3.1µM*,?,
CCOc1cc(=O)n2c(c1C(=O)N1CCN(c3cccc(Cl)c3)CC1)CCCC2,/,/,/,6%,/,/,/,/,/,/,/,
